The list is not random: actives were taken first. Their share in the collection is about 3.9%.
CCHF vOTU inh-1: blocks the CCHF virus ovarian tumor domain protease; 370,000 compounds, 0.55% hits; AID 651958; inhibition, % at 11.5 µM; CCHFV vOTU protease, Pep-AMC fluorescence; also: 0% = vehicle wells with enzyme and 100% = no enzyme wells
GDH-TPI inh: counter-screen for M. tuberculosis FBA inhibitors: GDH-TPI coupled enzymes | inhibition, % at 4.8 µM | GDH-TPI coupled enzyme counterscreen, NADH absorbance | AID 588335 | 360,000 compounds, 1.2% hits;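 also: 0% = DMSO wells and 100% = wells lacking the enzyme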
BH1578 lux ind: quorum light induction in luxS cqsA deficient V. cholerae. activation, % at 18.7 µM. 350,000 compounds, 0.16% hits. V. cholerae BH1578 lux reporter, luminescence, 6 h. AID 588436; in the data active = activation mostly above about 9.7%, no sharp cut-off
FBA Mtb inh: inhibitors of M. tuberculosis fructose-bisphosphate aldolase; P9WQA3; purified M. tuberculosis FBA, fluorescence read-out; 360,000 compounds, 2.3% hits; inhibition, % at 1 µM; in the data active = inhibition above about 27%;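 also: 0% = vehicle and 100% = reference inhibitor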
Target sequence (P9WQA3 whole entry, looked up): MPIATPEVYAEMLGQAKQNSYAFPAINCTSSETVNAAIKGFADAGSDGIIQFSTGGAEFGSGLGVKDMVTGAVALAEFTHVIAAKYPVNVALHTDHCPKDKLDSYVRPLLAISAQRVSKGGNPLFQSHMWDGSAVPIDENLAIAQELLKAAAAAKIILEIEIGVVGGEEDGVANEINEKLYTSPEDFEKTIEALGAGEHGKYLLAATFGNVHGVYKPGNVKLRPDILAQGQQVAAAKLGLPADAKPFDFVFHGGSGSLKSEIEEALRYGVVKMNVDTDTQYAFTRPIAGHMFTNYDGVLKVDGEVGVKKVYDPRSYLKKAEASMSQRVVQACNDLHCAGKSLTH
CCHF vOTU inh-2: CCHFV vOTU protease inhibition, confirmation; shares compounds with CCHF vOTU inh-1; Recombinant CCHFV vOTU, Pep-AMC fluorescence; inhibition, % at 11.5 µM; 1,900 compounds, 17% hits; AID 686976
* = called active by the depositor; i = inactive; · = not tested or not shown; ! = not active in a repeat. Rule as the data show it, unless noted: active = inhibition above about 30%; inactive = the rest.

SMILES	CCHF vOTU inh-1	GDH-TPI inh	BH1578 lux ind	FBA Mtb inh	CCHF vOTU inh-2
COc1ccccc1C(=O)N/C(=C/c1ccc2c(c1)OCO2)C(=O)Nc1ccc(C(=O)O)cc1	12	26	0	15	·
O=C(NCc1ccco1)c1ccccc1Nc1ccc(F)cc1	31*	3	19	0	-5
COc1ccc(N[C@@H]2CCN3C(=O)c4ccccc4[C@@H]3C[C@H]2O)cc1	14	4	i	-2	·
CCOC(=O)C1(C)CCCN(C(=O)c2ccc(OC(F)F)cc2)C1 (stereo not given)	0	-4	0	-2	·
CCOc1ccc(S(=O)(=O)Nc2cc(F)ccc2F)c2cccnc12	18	-1	0	-1	·
CCN(CC(=O)Nc1c(F)cccc1F)C(=O)c1ccc(S(=O)(=O)N2CCCC2)cc1	6	-3	-2	-3	·
O=C(c1cn(-c2ccccc2)nc1-c1cccs1)N1CCN(c2ccccc2)CC1	·	-17	0	3	·
O=[N+]([O-])c1cc([N+](=O)[O-])c2nonc2c1Nc1ccc(O)cc1	64*	-5	i	-29	-6
O=C(NCc1nnnn1-c1ccc(F)cc1)c1ccc2ccccc2c1	9	11	0	6	·
O=C(N=C1c2ccccc2CN1c1ccccc1)c1cccc([N+](=O)[O-])c1	30*	1	0	-2	-12
O=C(N/N=C/c1ccc2c(c1)OCO2)c1cccc(NC(=O)c2ccccc2Cl)c1	9	17	1	5	·
C=CCn1c2ccccc2c2nnc(SCCCn3c(=O)[nH]c4ccccc43)nc21	31*	1	i	1	-4
CC(=O)c1cc(O)c2ccccc2c1O	37*	-1	-1	1	-9
CC1CCCN(Cc2c(O)ccc3c(=O)c(-c4ccc(Cl)cc4)coc23)C1 (stereo not given)	-18	4	i	14	·
NC(=O)c1nsc(C(=O)N(CCc2ccccc2)C(C(=O)NC2CCCC2)c2ccco2)c1N (stereo not given)	-14	16	i	9	·
CCn1nc(-c2ccccc2)nc2c(=O)n(C)c(=O)nc1-2	·	4	i	-14	·
O=C(Nc1cc(C(=O)N2CCOCC2)ccc1N1CCCC1)c1cccs1	16	9	-4	0	·
C=CCn1c(COc2ccc(F)cc2)nnc1SCC(=O)c1c[nH]c2c(CC)cccc12	37*	7	0	4	3
Oc1[nH]c2ccccc2c1N=NC(=S)NCC1CCCO1 (stereo not given)	-3	21	0	-8	·
Cc1ccc(C)c(-c2cc(C(=O)NNC(=S)NCC(C)C)c3ccccc3n2)c1	34*	11	0	5	-17
CCN(C(=O)CCc1cn(CC)c2ccccc12)c1ccc(Oc2cccnc2)cc1	31*	·	·	·	-3
COc1nccnc1NS(=O)(=O)c1ccc(NC(=S)NC(=O)/C=C/c2ccc(F)cc2)cc1	38*	23	1	1	-14
O=C(CN1c2ccccc2Sc2ccccc21)N/N=C/c1ccc([N+](=O)[O-])cc1	-7	18	i	-1	·
COc1ccc(C2CC(=O)c3c(ccc4ccccc34)N2)cc1OC (stereo not given)	6	-6	i	-3	·
COc1ccc(OC)c(S(=O)(=O)N2CCC3(CC2)OCCN3S(=O)(=O)c2ccccc2)c1	34*	-6	i	3	-10
SMILES	CCHF vOTU inh-1	GDH-TPI inh	BH1578 lux ind	FBA Mtb inh	CCHF vOTU inh-2
Nn1cnnc1N/N=C/c1ccc(F)cc1	92*	9	1	-5	-18
CN(C)c1ccc(N/C=C/C(=O)C(C)(C)C)cc1	59*	22	i	-4	11
Nn1cnnc1N/N=C/c1ccccc1C(F)(F)F	69*	-3	i	-5	-11
COc1ccc(NC(=O)C2(C)CCN2C)cc1OC (stereo not given)	4	6	i	-5	·
Cc1ccc(C(O)c2ncc(-c3ccc(F)cc3)[nH]2)c(C)c1 (stereo not given)	31*	-2	-3	-1	-22
CC(C)(C)OC(=O)[C@H](Cc1ccccc1)NC(=O)c1[nH]cnc1C(=O)Nc1ccc(Cl)cc1	31*	6	-1	-3	8
Cn1c(N)c(C(=O)COC(=O)c2ccc(Br)o2)c(=O)n(C)c1=O	-6	-4	·	5	·
O=C(O)c1ccc(/C=N/NC(=O)c2ccc3c(c2)OCCO3)cc1	2	28	0	-2	·
CCC(C)n1c(NC(=O)c2ccccc2)c(C#N)c2nc3ccccc3nc21 (stereo not given)	94*	16	0	18	68*
FC(F)(F)c1ccccc1/C=N/Nc1ccccn1	4	18	i	4	·
CCN1C(=O)CSc2ccc(C(=O)NCc3ccc(OC)cc3)cc21	-9	-12	0	-4	·
COC(=O)CSc1nnc(CNc2ccc(OC)cc2)n1C	39*	-2	-2	8	-22
O=S(=O)(O)c1cc(Cl)cc(N=Nc2ccc(O)cc2O)c1O	31*	13	0	-10	8
COc1ccc(Nc2oc(-c3cccs3)nc2C#N)cc1	11	16	i	10	·
O=C(Nc1cccc(Cl)c1)Nc1ccnc(-c2cccnc2)n1	32*	2	0	-2	-20
COc1ccc(/C=C2/C(=O)N(c3ccccc3)N=C2C)cc1Br	74*	11	i	5	0
CC(C)N1CC2(CC(c3ccccc3F)=NO2)CN1C(=O)c1ccc(C(C)(C)C)cc1 (stereo not given)	35*	-10	1	-2	-4
COc1ccc(NS(=O)(=O)c2ccc(O)c(NC(=O)c3ccc(S(=O)(=O)N4CCCC4)cc3)c2)cc1	34*	12	-3	-2	-6
CC1=C(C(=O)Nc2ccc(F)cc2)C(c2ccc(C)o2)C2=C(CC(C)(C)CC2=O)N1 (stereo not given)	9	18	i	1	·
O=C1C2=C(c3ccccc31)[N+](=O)C1CCCCC1N2[O-] (stereo not given)	57*	5	0	-1	29
CN1CC[C@@]2(C)c3cc(O)ccc3N(C)[C@@H]12	40*!	4	0	-5	28
CN(Cc1ccco1)C(=O)c1cccc(S(=O)(=O)N2CCN(Cc3ccccc3)CC2)c1	34*	-7	i	1	-17
COc1cccc(C(=O)NNC(=O)c2cccc3ccccc23)c1	-5	5	-8	-2	·
Cc1ccc(NC2=C(NC(=O)c3ccccc3)C(=O)c3ccccc3C2=O)cc1Cl	51*	12	0	-6	42*
